Inconclusive results are not listed. Entries that show only a call come without a potency. Calls of active or inactive are those of the source. Calls come from the whole dose curve; as a rule, active = well fitted cell-killing curve with a large enough effect in the repeat runs (not every such curve was filed as active); inconclusive = weak or mixed curves, or effect the other way; inactive = no such curve, though single readings can be large or run the other way.
Assay: qHTS assay to identify small molecule antagonists of the farnesoid-X-receptor (FXR) signaling pathway - cell viability counter screen (AID 743221); note: nearly all actives have a fitted effect of over 50% in size
Conditions: FXR-bla HEK293T viability, CellTiter-Glo luminescence, 16 h; series mostly up to 62.6 µM
Summary of the method: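 Quantitative HTS of the Tox21 10K library run in parallel with the beta-lactamase reporter read. HEK 293T cells carrying a UAS-driven bla reporter got compound and 50 uM CDCA (final) for 16 h; ATP-based luminescence followed.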

Row | Structure (SMILES) | Potency
1 | CC(CN)CCCN (centres undefined) | inactive
2 | CC(=O)O[C@H]1C[C@@H]2CC[C@@H]3[C@H](CC[C@@]4(C)[C@H]3C[C@H]([N+]3(C)CCCCC3)[C@@H]4OC(C)=O)[C@@]2(C)C[C@@H]1N1CCCCC1 | inactive
3 | CC(C)CCCC(C)CCO (centres undefined) | inactive
4 | CC(=O)NCCCS(=O)(=O)O | inactive
5 | CCCCC(CC)(CO)CO | inactive
6 | CCCCOC(=O)c1ccccc1C(=O)OCC(CC)CCCC (centres undefined) | inactive
7 | CCOc1ccc2[nH]cc(C(=O)NCc3ccccc3)c(=O)c2n1 | inactive
8 | CC(=O)Nc1ccc(/C=N/NC(N)=S)cc1 | inactive
9 | CCCCCCCCC(CO)CCCCCC (centres undefined) | inactive
10 | CCCC[C@H]1CN(CC2CCOCC2)C(=O)OC12CCN(C1(C)CCN(C(=O)c3c(C)ncnc3C)CC1)CC2 | inactive
11 | O=C1CCCCCO1 | inactive
12 | CC(=O)OCCc1ccccc1 | inactive
13 | CCCCc1cc2ccccc2c(OCCN(C)C)n1 | inactive
14 | O=c1[nH]cnc2ccccc12 | inactive
15 | CN1CCC[C@@H]1c1cccnc1 | inactive
16 | N#CCc1cccc(C(F)(F)F)c1 | inactive
17 | Nc1nc(N)c(-c2ccccc2)s1 | inactive
18 | CNS(=O)(=O)Cc1ccc2[nH]cc(CCN(C)C)c2c1 | inactive
19 | C=C(C)C(=O)OC(C)C | inactive
20 | COC(Cc1ccccc1)OC | inactive
21 | O=C(O)/C=C/c1cnc[nH]1 | inactive
22 | CCN1CCC[C@H]1CNC(=O)c1c(OC)ccc(Br)c1OC | inactive
23 | N[C@H]1C(O)O[C@H](CO)[C@H](O)[C@@H]1O (some centres undefined) | inactive
24 | CC(C)(C)c1cc(CCC(=O)OCC(COC(=O)CCc2cc(C(C)(C)C)c(O)c(C(C)(C)C)c2)(COC(=O)CCc2cc(C(C)(C)C)c(O)c(C(C)(C)C)c2)COC(=O)CCc2cc(C(C)(C)C)c(O)c(C(C)(C)C)c2)cc(C(C)(C)C)c1O | inactive

— PubChem BioAssay (Tox21)
